This is one part of a sample in which hits are shown more often than they occur.
miR-122 inh – miR-122 sensor activation; Huh7 psiCHECK-miR122 Renilla luciferase sensor, 48 h; activation, % at 12.5 µM; 340,000 compounds, 0.14% hits;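 active = mean activation of 30% or more, with every replicate also reaching 30%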;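 also: 0% = median of neutral control wells and 100% = median of positive control wells; higher luciferase signal means stronger suppression of miR-122 activity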
* marks the source's active call; other numbers are inactive results.

SMILES	miR-122 inh
c1ccc(-c2cc(-c3ccccc3)[n+](-c3ccccc3)c(-c3ccccc3)c2)cc1	59.2*
CC(C)C(NC(=O)C(C(C)C)N(C)C)C(=O)N(C)C(C(=O)N1CCCC1C(=O)N1CCCC1C(=O)NCc1ccccc1)C(C)C (configuration not stated)	-95.0
O=c1c2ccccc2nc(/C=C/c2ccc([N+](=O)[O-])o2)n1-c1ccc(O)cc1	-95.4
CC12CCC3C(CCC4(O)CC(O)CCC34C=O)C1(O)CCC2C1=CC(=O)OC1 (configuration not stated)	-96.1
Oc1ccc(/C=N/NP(=S)(c2ccccc2)c2ccccc2)cc1	-96.0
COc1ccc2c(c1)c(CCN)c(C)n2Cc1ccccc1	51.6*

Assay outcomes from PubChem.
